Compound activity: PubChem, National Center for Advancing Translational Sciences (NCATS)
HT1080NT lethal: qHTS for induction of synthetic lethality in tumor cells producing 2HG: qHTS for the HT-1080-NT fibrosarcoma cell line; AID 686970, 2013; HT-1080-NT fibrosarcoma viability, CellTiter-Glo ATP luminescence, 48 h; Potency, µM (titrated, usually from 46.1 µM), most hits filed as cytotoxic; actives 1.6% (n = 360,000);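 also: NT is the 2HG producing partner of a matched IDH1 knockdown line; nearly all actives have a fitted effect of over 55% in size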
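HT-1080-NT; 750 cells/well; 5% FBS RPMI; 48 h compound, 37 degrees C; CellTiter-Glo luminescence; curve fitting and curve-class assignment.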
TDP1 cell noCPT: qHTS for Inhibitors of human tyrosyl-DNA phosphodiesterase 1 (TDP1): qHTS in cells in absence of CPT; AID 686978, 2013; DT40 Tdp1-/- hTDP1 cells, no CPT, ATP luminescence, 48 h; Potency, µM (highest dose often 46.2 µM), most hits filed as inhibitors; actives 15% (n = 420,000); also: nearly all actives have a fitted effect of over 55% in size
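Readout: luminescence from CellTiter-Glo after 30 min in the dark at RT. Cells: DT40 Tdp1-/- with stable hTDP1, 400/well. Exposure: compounds alone, ≥48 hr, 37 °C.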
HT1080 IDH1KD tx: qHTS for induction of synthetic lethality in tumor cells producing 2HG: qHTS for the HT-1080-IDH1KD cell line; HT-1080 IDH1 knockdown viability, ATP luminescence, 48 h; Potency, µM (highest dose often 46.1 µM), usual class: cytotoxic; actives 2% (n = 360,000); AID 686971, 2013
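IDH1KD HT-1080 cells, 750/well, RPMI + 5% FBS; compound pinned after 2 h settling; 48 h, 37 °C; CellTiter-Glo luminescence; % activity normalised to DMSO and no-cell wells; curves fitted, classed by r2 and efficacy.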
TDP1 cell CPT: qHTS for Inhibitors of human tyrosyl-DNA phosphodiesterase 1 (TDP1): qHTS in cells in presence of CPT; chicken DT40 Tdp1-/-;hTDP1 cells + 20 nM CPT, ATP luminescence, 48 h; Potency, µM (doses to about 46.2 µM), hits mostly inhibitors; actives 12% (n = 420,000); also: nearly all actives have a fitted effect of over 55% in size
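Chicken DT40 Tdp1-/- cells stably complemented with human TDP1 were seeded at 400 cells/well in medium containing 20 nM camptothecin, exposed to pin-transferred compounds, and grown at 37 °C for at least 48 hr. Viability was read as ATP luminescence.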
IL1B secr inh: qHTS for Inhibitors of Inflammasome Signaling: IL-1-beta AlphaLISA Primary Screen; THP-1 LPS/ATP IL-1B secretion, AlphaLISA, 16 h; stronger effect = lower value; activity change, % at 57.5 µM; actives 4.7% (n = 360,000); AID 743279, 2014; in the data active = activity change below about -50%; inconclusive = mostly about -30% to -49%
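Secreted IL-1B measured by AlphaLISA bead assay after 16 h compound exposure of THP-1 cells; compounds (final up to 57.5 uM) added 1 h before LPS (250 ng/mL) and ATP (1.25 mM) stimulation; lower signal means less secretion.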
Of the large screens only hits and unclear results are named; the others gave an inactive call. Only some compounds are listed: those with a hit (about 19% of all), similar ones and a draw of the others. Unless noted, calls follow the shape of the dose curve; as a rule, active = well fitted curve in the direction sought with a large enough effect; inconclusive = small, poorly fitted or top-dose-only effect, or another doubt; inactive = no such curve, though single readings can be large; an effect the other way counts as inactive or inconclusive.

COc1ccc(C(c2nnnn2-c2c(C)cccc2C)N2CCC(n3c(=O)[nH]c4ccccc43)CC2)cc1 (configuration not stated)	HT1080NT lethal inconclusive, TDP1 cell noCPT 9.2µM, HT1080 IDH1KD tx inconclusive, TDP1 cell CPT 8.2µM, IL1B secr inh -92
Cc1ccc(-c2nc(CN3C(=O)CN=C(c4ccccc4)c4ccccc43)c(C)o2)cc1	TDP1 cell noCPT 18µM, TDP1 cell CPT inconclusive (no result: HT1080NT lethal, HT1080 IDH1KD tx, IL1B secr inh)
COC1=CC(=O)[C@]2(C=C1OC)OC[C@@H]1Oc3c(ccc4c3C=CC(C)(C)O4)C(=O)[C@@H]12	TDP1 cell noCPT 0.21µM, TDP1 cell CPT 0.29µM
CCC1(C)Cc2ccccc2-c2c1c(=O)n(Cc1ccccc1)c1nnnn21 (configuration not stated)	TDP1 cell noCPT inconclusive, TDP1 cell CPT inconclusive
O=[N+]([O-])c1cccc2c([As](=O)(O)O)cccc12	none
Cc1ccc(CNC(=O)c2ccc(CSc3nc4ccncc4n3Cc3ccc(C)cc3)cc2)cc1	TDP1 cell noCPT 8.2µM, TDP1 cell CPT 5.17µM (no result: HT1080NT lethal, HT1080 IDH1KD tx, IL1B secr inh)
O=C1CN=C(c2ccccc2)c2ccccc2N1Cc1ccc(C(F)(F)F)cc1	TDP1 cell noCPT inconclusive, TDP1 cell CPT 22µM
CC(C)n1c(/C=C/[C@@H](O)C[C@@H](O)CC(=O)O)c(-c2ccc(F)cc2)c2ccccc21	HT1080NT lethal 1.46µM, TDP1 cell noCPT 9.2µM, HT1080 IDH1KD tx 1.46µM, TDP1 cell CPT 14.6µM
CCN(CC)C(=O)c1ccc(NC(=O)Nc2ccccc2F)cc1	HT1080NT lethal 7.3µM, TDP1 cell noCPT 9.2µM, HT1080 IDH1KD tx 5.2µM, TDP1 cell CPT 4.6µM
O=C(CF)N(O)c1ccc(C=Cc2ccccc2)cc1	TDP1 cell noCPT 0.0259µM, HT1080 IDH1KD tx inconclusive, TDP1 cell CPT 0.13µM
Cc1c2ccncc2c(C)c2c1[nH]c1ccccc12	HT1080NT lethal 10µM, TDP1 cell noCPT 1.5µM, HT1080 IDH1KD tx 3.7µM, TDP1 cell CPT 2.3µM, IL1B secr inh -79
CCCCCCCCC(c1nc2cc(C)c(C)cc2[nH]1)n1c(=O)c(-c2ccccc2Br)nc2ccccc21 (configuration not stated)	TDP1 cell noCPT inconclusive
CN1CCCC1c1cccnc1 (configuration not stated)	none
CCC(C)NC(=O)c1c(N)n(Cc2ccc3c(c2)OCO3)c2nc3ccccc3nc12 (configuration not stated)	HT1080NT lethal inconclusive, TDP1 cell noCPT 25.9µM, HT1080 IDH1KD tx inconclusive, TDP1 cell CPT inconclusive, IL1B secr inh inconclusive
C=CCN1CCC2(C)c3cc(O)ccc3CC1C2C (configuration not stated)	TDP1 cell noCPT inconclusive
O=c1c2ccccc2nc(-c2ccco2)n1-c1ccc(Br)cc1	TDP1 cell noCPT 16.4µM, TDP1 cell CPT 11.6µM
NC(Cc1ccc(O)cc1)C(=O)NN=Cc1ccc(N(CCCl)CCCl)cc1 (configuration not stated)	HT1080NT lethal inconclusive, TDP1 cell noCPT 13µM, TDP1 cell CPT 8.2µM
O=C1CN=C(c2ccccc2)c2cc(Br)ccc2N1Cc1cc(=O)n2ccccc2n1	TDP1 cell noCPT inconclusive, TDP1 cell CPT inconclusive
O=C1NCN(c2ccccc2)C12CCN(C(c1ccccc1OC(F)(F)F)c1nnnn1Cc1ccccc1)CC2 (configuration not stated)	TDP1 cell CPT inconclusive
C#C[C@]1(O)CCC2C3C(=O)C=C4C(Cl)=CCC[C@]4(C)C3CC[C@@]21C (some centres not stated)	HT1080NT lethal 10µM, TDP1 cell noCPT 10µM, HT1080 IDH1KD tx 33µM, TDP1 cell CPT 16µM, IL1B secr inh -90
O=c1[nH]c(O)c(/C=C2\C=NN=C2c2ccccc2)c(=O)[nH]1	TDP1 cell CPT inconclusive
CN1CCc2cc(O)cc3c2[C@H]1Cc1ccc(O)c(O)c1-3	HT1080NT lethal 8.2µM, TDP1 cell noCPT 2.6µM, HT1080 IDH1KD tx 5.8µM, TDP1 cell CPT 1.6µM
CCCCc1nn2c(=O)cc(COC(=O)Cc3ccccc3)nc2s1	none (no result: HT1080NT lethal, HT1080 IDH1KD tx, IL1B secr inh)
